# Laboratory results: PubChem BioAssay AID602240 (Southern Research Specialized Biocontainment Screening …, 2012)
# Unmarked numbers belong to inactive results. No rule for the calls is given here.
# Test: Vero 76 cell cytotoxicity, dose response, cytotoxicity control, set 2 (AID 602240)
# Conditions: Vero 76 cells viability, cytotoxicity counter-screen for VEEV; series mostly up to 50 µM; viability: at the top concentration
row,Compound,viability
1,CCN1CCN(Cc2nc3ccc([N+](=O)[O-])cc3c(=O)n2-c2ccccc2F)CC1,73.1%
2,Clc1ccc2nnnc(-c3ccccc3)c2c1,127%
3,O=C(Oc1ccc2ccccc2c1Br)N1CCCCCC1,80.8%
4,O=c1nc(Nc2ccc(OCc3ccccc3)cc2)sc2ncccc12,80.5%
5,O=c1c2cc([N+](=O)[O-])ccc2nc(CN2CCN(c3ccccc3)CC2)n1-c1ccccc1F,71.8%
